Values joined by “and” are separate entries in the source; they are usually repeats but may differ in a detail not shown here. Identical values can stand only once. Records with an inconclusive call do not appear. Active and inactive are the calls of the source. Calls follow the shape of the dose curve; as a rule, active = well fitted inhibition curve with a large enough effect; inconclusive = small, poorly fitted or top-dose-only effect; inactive = flat fitted curve, though single readings scatter. Peptide text beside a SMILES is read from it.
Also: nearly all actives have a fitted effect of over 60% in size.

One test has as its system NIH3T3. Kind of test: Cytotoxic Profiling of Annotated Libraries Using Quantitative High-Throughput Screening (AID 1296008). As to max response: % is scaled to controls: 0 for no effect and ±100 for the full control effect. Conditions: Five cell lines viability, CellTiter-Glo ATP luminescence, 48-72 h; max response: stronger effect = lower value. The essentials:
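Cells exposed to compounds for 48 or 72 hr at 37 degrees Celsius. Viability read as ATP-coupled luminescence with CellTiter-Glo after 10 min at room temperature.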
For orientation: In ATP-based viability assays light output follows the ATP content of the culture.
With `CC(=O)NC[C@H]1CN(c2ccc(N3CCOCC3)c(F)c2)C(=O)O1`, the max response is -16% (inactive) and 2.14% (inactive). For the molecule `CN(C)C(=O)COC(=O)Cc1ccc(OC(=O)c2ccc(N=C(N)N)cc2)cc1`, the max response is 2.87% (inactive) and the molecule was classed as inactive. As for `COc1cc(C(C)=O)ccc1OCCCN1CCC(c2noc3cc(F)ccc23)CC1`, the max response is -2.71% (inactive) and the call was inactive. Take `O=C(O)CCNC(=O)c1ccc(N=Nc2ccc(O)c(C(=O)O)c2)cc1`: the molecule was classed as inactive. As to `CCC[C@@H]1C[C@@H](C(=O)N[C@@H]([C@H]2O[C@H](SC)[C@H](O)[C@@H](O)[C@H]2O)[C@@H](C)O)N(C)C1`, the max response was -4.88% (inactive) and -7.89% (inactive).

For the molecule `Cc1nc(-c2ccc(OCC(C)C)c(C#N)c2)sc1C(=O)O`, the max response is 4.8% (inactive) and the call was inactive.

With `CC1(C)CCC(C)(C)c2cc(NC(=O)c3ccc(C(=O)O)cc3)ccc21`, the max response was -2.77% (inactive) and the molecule was called inactive.

Regarding `Cc1cc2cc3c(C)cc(=O)oc3c(C)c2o1`, the max response was -1.93% (inactive) and the result was inactive.

In the case of `CN(c1nccc(=O)[nH]1)C1CCN(c2nc3ccccc3n2Cc2ccc(F)cc2)CC1`, the max response was 0.52% (inactive) and 4.28% (inactive); the molecule was called inactive. `CCCS(=O)c1ccc2nc(NC(=O)OC)[nH]c2c1` (stereo not given): the max response is -29.9% (inactive). `Clc1ccc(C(Cn2ccnc2)OCc2c(Cl)cccc2Cl)c(Cl)c1` (stereo not given): the max response was -3.81% (inactive) and -0.381% (inactive); the result was inactive. On to `Cc1ccc(C)c(OCCCC(C)(C)C(=O)O)c1`, for which the max response was -1.31% (inactive) and 0.244% (inactive).

On to `CC(C)[C@H](N)C(=O)OCCOCn1cnc2c(=O)[nH]c(N)nc21`, for which the molecule was called inactive.

As for `Clc1ccc(C(Cn2ccnc2)OCc2ccc(Sc3ccccc3)cc2)c(Cl)c1` (stereo not given), the max response was -3.29% (inactive) and the molecule was called inactive. The like results for `Cc1ncc([N+](=O)[O-])n1CC(C)O` (stereo not given) were, in that order, 2.47% (inactive) and “inactive”. The like results for `Cc1c(C(=O)NN2CCCCC2)nn(-c2ccc(Cl)cc2Cl)c1-c1ccc(Cl)cc1` were, in that order, 0.216% (inactive) and “inactive”. For the molecule `Cn1c(NCCN(CCO)CCCc2ccc([N+](=O)[O-])cc2)cc(=O)n(C)c1=O`, the max response is 4.21% (inactive) and -8.98% (inactive).

`COc1ccc2cc([C@H](C)C(=O)O)ccc2c1`: the max response is 2.8% (inactive) and -7.1% (inactive); the outcome was inactive.

As to `CS(=O)(=O)OCCCCOS(C)(=O)=O`, the max response was -7.8% (inactive) and -0.608% (inactive).

On to `COc1cc2nc(N3CCN(C(=O)C4CCCO4)CC3)nc(N)c2cc1OC` (stereo not given), for which the max response is -4.15% (inactive) and -2.16% (inactive). As to `COC1=C(OC)C(=O)C(CCCCCCCCCCO)=C(C)C1=O`, the max response is 4.9% (inactive) and the result was inactive. On to `COc1ccc(C2(C#N)CCC(C(=O)O)CC2)cc1OC1CCCC1` (stereo not given), for which the max response was 4.78% (inactive) and 4.09% (inactive). On the same count and under the same terms, the result for `COC(=O)[C@H](Cc1ccccc1)NC(=O)[C@@H](N)CC(=O)O` (H-Asp-Phe-OMe) reads -5.4% (inactive) and -2.3% (inactive).

In the next test the test system is HACAT. Kind of test: qHTS assay to identify novel small-molecules to repurpose for Merkel cell carcinoma treatment (AID 1296009). Conditions: MCC and control cell lines, CellTiter-Glo viability, 72 h; at 44.8 µM (top of the series) unless noted. The essentials:
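CellTiter-Glo luminescence after 72 hr compound exposure at 37 degree celsius gave cell viability. Libraries NPC and MIPE were run as 8- and 11-point dose responses; RLUs normalized to DMSO (negative) and no-cell (cytotoxicity) controls.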
In general terms: qHTS replaces the single test concentration by a dilution series.
As to `CCN(CCO)CCCC(C)Nc1ccnc2cc(Cl)ccc12` (stereo not given), the outcome is “inactive [at 4.96 µM]”. Still for that read-out and setting: the result for `CC1=C(C)C(=O)C(C(CCCCCC(=O)O)c2ccccc2)=C(C)C1=O` (stereo not given) reads “inactive”. The same measure, in the same setting: as for `CC(=O)Nc1ccc(O)cc1`, the entry is “inactive”; as for `Cc1cc2c(s1)Nc1ccccc1N=C2N1CCN(C)CC1`, “inactive”; as for `CC1=C(C(=O)O)N2C(=O)[C@@H](NC(=O)[C@H](N)C3=CCC=CC3)[C@H]2SC1`, “inactive”. Still for that read-out and setting: as for `Cc1cccc(CN2CCN(C(c3ccccc3)c3ccc(Cl)cc3)CC2)c1` (stereo not given), the entry is “inactive”; as for `CN(C)[C@@H](CCOc1cccc2ccccc12)c1ccccc1`, “inactive”; as for `COC(=O)N[C@H](C(=O)N[C@@H](Cc1ccccc1)[C@@H](O)CN(Cc1ccc(-c2ccccn2)cc1)NC(=O)[C@@H](NC(=O)OC)C(C)(C)C)C(C)(C)C`, “inactive”. As to `CCC1=C(C)CN(C(=O)NCCc2ccc(S(=O)(=O)NC(=O)NC3CCC(C)CC3)cc2)C1=O` (stereo not given), the molecule was called inactive.

For the molecule `CN(C)c1ccc(O)c2c1C[C@H]1C[C@H]3[C@H](N(C)C)C(=O)C(C(N)=O)=C(O)[C@@]3(O)C(=O)C1=C2O`, the molecule was classed as inactive. Take `O=C(NC(Cc1cc(=O)[nH]c2ccccc12)C(=O)O)c1ccc(Cl)cc1` (stereo not given): the result was inactive.

`CC(=O)NC[C@H]1CN(c2ccc(N3CCOCC3)c(F)c2)C(=O)O1`: the result was inactive. As to `CN(C)C(=O)COC(=O)Cc1ccc(OC(=O)c2ccc(N=C(N)N)cc2)cc1`, the outcome was inactive. On the same count and under the same terms, the result for `COc1cc(C(C)=O)ccc1OCCCN1CCC(c2noc3cc(F)ccc23)CC1` reads “inactive”; that for `O=C(O)CCNC(=O)c1ccc(N=Nc2ccc(O)c(C(=O)O)c2)cc1`, “inactive”. Still for that read-out and setting: the result for `Cc1nc(-c2ccc(OCC(C)C)c(C#N)c2)sc1C(=O)O` reads “inactive”; that for `CC1(C)CCC(C)(C)c2cc(NC(=O)c3ccc(C(=O)O)cc3)ccc21`, “inactive”. Still for that read-out and setting: as for `Cc1cc2cc3c(C)cc(=O)oc3c(C)c2o1`, the entry is “inactive”; as for `CN(c1nccc(=O)[nH]1)C1CCN(c2nc3ccccc3n2Cc2ccc(F)cc2)CC1`, “inactive”; as for `Clc1ccc(C(Cn2ccnc2)OCc2c(Cl)cccc2Cl)c(Cl)c1` (stereo not given), “inactive”.

For the molecule `Cc1ccc(C)c(OCCCC(C)(C)C(=O)O)c1`, the result was inactive. Same read-out and setting: as for `CC(C)[C@H](N)C(=O)OCCOCn1cnc2c(=O)[nH]c(N)nc21`, the entry is “inactive”; as for `Clc1ccc(C(Cn2ccnc2)OCc2ccc(Sc3ccccc3)cc2)c(Cl)c1` (stereo not given), “inactive”.

Take `Cc1ncc([N+](=O)[O-])n1CC(C)O` (stereo not given): the call was inactive. For `Cc1c(C(=O)NN2CCCCC2)nn(-c2ccc(Cl)cc2Cl)c1-c1ccc(Cl)cc1`, the molecule was called inactive.

As for `Cn1c(NCCN(CCO)CCCc2ccc([N+](=O)[O-])cc2)cc(=O)n(C)c1=O`, the result was inactive.

As for `COc1ccc2cc([C@H](C)C(=O)O)ccc2c1`, the molecule was called inactive.

For the molecule `CS(=O)(=O)OCCCCOS(C)(=O)=O`, the result was inactive.

Consider `COC1=C(OC)C(=O)C(CCCCCCCCCCO)=C(C)C1=O`, for which the result was inactive. The same measure, in the same setting: as for `COc1ccc(C2(C#N)CCC(C(=O)O)CC2)cc1OC1CCCC1` (stereo not given), the entry is “inactive”.

These data come from PubChem BioAssay (NCATS).
